# Results published in PubChem BioAssay AID1159580 (chemical genetic matrix, 2015).
# The campaign covered roughly 5,500 compounds. About 2,000 (36%) were called active. About 18% were inconclusive and are not listed. The list shows a part of the results. Values without a mark were called inactive. Cut-off read from the data, not from the text of the source: active = normalized growth mostly below about 0.91 (no sharp cut-off); inconclusive = no clear call, values can overlap the other calls; inactive = mostly above about 0.92.
# Experiment: chemical genetic growth profiling, strain panel (AID 1159580);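 note: tested at 20 µM; growth read once vehicle control cultures reached saturation at 30 °C; 1 = growth at the plate median or of vehicle wells; lower values mean less growth of the strain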
# Details: growth OD
structure (smiles),measurement,setting,value
CC(=O)N(O)CCCCCNC(=O)CCC(=O)N(O)CCCCCNC(=O)CCC(=O)N(O)CCCCCN,normalized growth,"S. cerevisiae deletion strains, locus YJR066W, strain TOR1, hits give low values",0.95
same,normalized growth,"S. cerevisiae deletion strains, locus YJR075W, strain HOC1, hits give low values",1.01
same,normalized growth,"S. cerevisiae deletion strains, locus YKL009W, strain mrt4, hits give low values",1.01
same,normalized growth,"S. cerevisiae deletion strains, locus YKL068W, hits give low values",1.05
same,normalized growth,"S. cerevisiae deletion strains, locus YKL085W, strain MDH1 (second series), hits give low values",1.02
same,normalized growth,"S. cerevisiae deletion strains, locus YKL085W, strain MDH1, hits give low values",1.02
same,normalized growth,"S. cerevisiae deletion strains, locus YKL160W, strain elf1, hits give low values",0.998
same,normalized growth,"S. cerevisiae deletion strains, locus YKL190W, strain CNB1, hits give low values",1.01
same,normalized growth,"S. cerevisiae deletion strains, locus YKR001C, strain vps1, hits give low values",0.966
same,normalized growth,"S. cerevisiae deletion strains, locus YKR026C, strain gcn3, hits give low values",1.03
same,normalized growth,"S. cerevisiae deletion strains, locus YKR091W, strain srl3, hits give low values",1.01
same,normalized growth,"S. cerevisiae deletion strains, locus YLL001W, strain dnm1, hits give low values",0.991
same,normalized growth,"S. cerevisiae deletion strains, locus YLL026W, hits give low values",0.997
same,normalized growth,"S. cerevisiae deletion strains, locus YLL041C, strain sdh2, hits give low values",1
same,normalized growth,"S. cerevisiae deletion strains, locus YLR027C, strain aat2, hits give low values",1
same,normalized growth,"S. cerevisiae deletion strains, locus YLR039C, strain RIC1, hits give low values",0.997
same,normalized growth,"S. cerevisiae deletion strains, locus YLR058C, strain SHM2, hits give low values",1.01
same,normalized growth,"S. cerevisiae deletion strains, locus YLR102C, strain apc9, hits give low values",1.03
same,normalized growth,"S. cerevisiae deletion strains, locus YLR113W, strain HOG1, hits give low values",1.14
same,normalized growth,"S. cerevisiae deletion strains, locus YLR221C, strain rsa3, hits give low values",1.04
same,normalized growth,"S. cerevisiae deletion strains, locus YLR258W, strain gsy2, hits give low values",1.02
same,normalized growth,"S. cerevisiae deletion strains, locus YLR262C, strain YPT6 (second series), hits give low values",0.995
same,normalized growth,"S. cerevisiae deletion strains, locus YLR262C, strain YPT6, hits give low values",1.08
same,normalized growth,"S. cerevisiae deletion strains, locus YLR268W, strain sec22, hits give low values",0.981
same,normalized growth,"S. cerevisiae deletion strains, locus YLR320W, strain mms22, hits give low values",1.07
same,normalized growth,"S. cerevisiae deletion strains, locus YLR330W, strain CHS5, hits give low values",1.01
same,normalized growth,"S. cerevisiae deletion strains, locus YLR342W, strain FKS1 (second series), hits give low values",0.854
same,normalized growth,"S. cerevisiae deletion strains, locus YLR342W, strain FKS1, hits give low values",0.958
same,normalized growth,"S. cerevisiae deletion strains, locus YLR357W, strain rsc2, hits give low values",0.882
same,normalized growth,"S. cerevisiae deletion strains, locus YLR370C, strain arc18, hits give low values",1
same,normalized growth,"S. cerevisiae deletion strains, locus YLR371W, strain rom2, hits give low values",1.02
same,normalized growth,"S. cerevisiae deletion strains, locus YLR384C, strain iki3, hits give low values",0.991
same,normalized growth,"S. cerevisiae deletion strains, locus YLR418C, strain cdc73, hits give low values",0.864
same,normalized growth,"S. cerevisiae deletion strains, locus YML016C, strain PPZ1, hits give low values",1.01
same,normalized growth,"S. cerevisiae deletion strains, locus YML032C, strain rad52, hits give low values",1.06
same,normalized growth,"S. cerevisiae deletion strains, locus YML120C, strain ndi1, hits give low values",0.993
same,normalized growth,"S. cerevisiae deletion strains, locus YML124C, strain tub3, hits give low values",1.03
same,normalized growth,"S. cerevisiae deletion strains, locus YMR058W, strain fet3, hits give low values",1.02
same,normalized growth,"S. cerevisiae deletion strains, locus YMR078C, strain ctf18, hits give low values",1.04
same,normalized growth,"S. cerevisiae deletion strains, locus YMR125W, strain sto1, hits give low values",1.06
same,normalized growth,"S. cerevisiae deletion strains, locus YMR129W, hits give low values",1.01
same,normalized growth,"S. cerevisiae deletion strains, locus YMR205C, strain PFK2, hits give low values",1.03
same,normalized growth,"S. cerevisiae deletion strains, locus YMR223W, strain ubp8, hits give low values",0.998
same,normalized growth,"S. cerevisiae deletion strains, locus YMR231W, strain pep5, hits give low values",0.983
same,normalized growth,"S. cerevisiae deletion strains, locus YMR307W, strain GAS1, hits give low values",0.809
same,normalized growth,"S. cerevisiae deletion strains, locus YNL067W, strain RPL9B, hits give low values",0.999
same,normalized growth,"S. cerevisiae deletion strains, locus YNL071W, strain lat1, hits give low values",1.04
same,normalized growth,"S. cerevisiae deletion strains, locus YNL128W, strain TEP1, hits give low values",1.01
same,normalized growth,"S. cerevisiae deletion strains, locus YNL153C, strain GIM3, hits give low values",0.99
same,normalized growth,"S. cerevisiae deletion strains, locus YNL183C, strain NPR1, hits give low values",0.995
same,normalized growth,"S. cerevisiae deletion strains, locus YNL209W, strain ssb2, hits give low values",0.917 (active)
same,normalized growth,"S. cerevisiae deletion strains, locus YNL233W, strain BNI4, hits give low values",0.987
same,normalized growth,"S. cerevisiae deletion strains, locus YNL248C, strain rpa49, hits give low values",1.08
same,normalized growth,"S. cerevisiae deletion strains, locus YNL250W, strain rad50, hits give low values",1.08
same,normalized growth,"S. cerevisiae deletion strains, locus YNL271C, strain bni1, hits give low values",0.978
same,normalized growth,"S. cerevisiae deletion strains, locus YNL298W, strain CLA4, hits give low values",1
same,normalized growth,"S. cerevisiae deletion strains, locus YNL307C, strain MCK1, hits give low values",1.03
same,normalized growth,"S. cerevisiae deletion strains, locus YNL322C, strain KRE1 (second series), hits give low values",1.01
same,normalized growth,"S. cerevisiae deletion strains, locus YNR049C, strain mso1, hits give low values",1.01
same,normalized growth,"S. cerevisiae deletion strains, locus YNR052C, strain pop2, hits give low values",1.01
same,normalized growth,"S. cerevisiae deletion strains, locus YOL012C, strain htz1",1.51
same,normalized growth,"S. cerevisiae deletion strains, locus YOL147C, strain pex11, hits give low values",1.02
same,normalized growth,"S. cerevisiae deletion strains, locus YOR001W, strain rrp6, hits give low values",0.96
same,normalized growth,"S. cerevisiae deletion strains, locus YOR061W, strain CKA2, hits give low values",0.996
same,normalized growth,"S. cerevisiae deletion strains, locus YOR069W, strain VPS5, hits give low values",1.01
same,normalized growth,"S. cerevisiae deletion strains, locus YOR070C, strain gyp1, hits give low values",1.01
same,normalized growth,"S. cerevisiae deletion strains, locus YOR080W, strain dia2, hits give low values",0.996
same,normalized growth,"S. cerevisiae deletion strains, locus YOR083W, strain WHI5, hits give low values",0.958
same,normalized growth,"S. cerevisiae deletion strains, locus YOR106W, strain vam3, hits give low values",0.844 (active)
same,normalized growth,"S. cerevisiae deletion strains, locus YOR136W, strain idh2, hits give low values",1.03
same,normalized growth,"S. cerevisiae deletion strains, locus YOR144C, strain elg1, hits give low values",1.02
same,normalized growth,"S. cerevisiae deletion strains, locus YOR184W, strain ser1, hits give low values",0.999
same,normalized growth,"S. cerevisiae deletion strains, locus YOR231W, strain MKK1, hits give low values",1.04
same,normalized growth,"S. cerevisiae deletion strains, locus YOR265W, strain rbl2, hits give low values",1
same,normalized growth,"S. cerevisiae deletion strains, locus YOR270C, strain vph1, hits give low values",0.964
same,normalized growth,"S. cerevisiae deletion strains, locus YOR290C, strain snf2, hits give low values",1.02
same,normalized growth,"S. cerevisiae deletion strains, locus YOR316C, strain cot1, hits give low values",1.04
same,normalized growth,"S. cerevisiae deletion strains, locus YPL051W, strain arl3, hits give low values",1.07
same,normalized growth,"S. cerevisiae deletion strains, locus YPL078C, strain atp4, hits give low values",0.985
same,normalized growth,"S. cerevisiae deletion strains, locus YPL106C, strain sse1, hits give low values",0.953
same,normalized growth,"S. cerevisiae deletion strains, locus YPL240C, strain hsp82, hits give low values",1.01
same,normalized growth,"S. cerevisiae deletion strains, locus YPL256C, strain CLN2, hits give low values",1.09
same,normalized growth,"S. cerevisiae deletion strains, locus YPR119W, strain clb2, hits give low values",1.04
same,normalized growth,"S. cerevisiae deletion strains, locus YPR141C, strain kar3, hits give low values",1.05
same,normalized growth,"S. cerevisiae deletion strains, locus YPR163C, strain tif3, hits give low values",1.03
same,normalized growth,"S. cerevisiae deletion strains, locus YPR167C, strain met16, hits give low values",1.04
same,normalized growth,"S. cerevisiae deletion strains, strain wtn01, hits give low values",0.998
same,normalized growth,"S. cerevisiae strains, strain wild type, hits give low values",1.01
